Molecules are shown by their SMILES. Counter-ions that a name gives are not always drawn. ± gives the standard deviation of the averaged measurements. The full ranking holds about 2,000 compounds; the median of “relative cell viability vs DMSO, compound alone” is about 1.1, and the lowest 2% start at about 0.29. The entries come from a sample that favours the lowest values as a whole.

The subject of this test is TE10. In words: relative cell viability vs DMSO, compound alone (fraction); TE10 is an esophageal squamous carcinoma line; higher = less cytotoxic. Particulars: 2 µM; 48 h. As for the experimental part:
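TE10 ESCC cells (1,000/well, 384-well plates) were treated with Selleck bioactive library compounds at 2 uM alone for 48 h. Viability was read by CellTiter-Glo and expressed relative to DMSO wells. Two technical replicates (A, B).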
`C[C@@H]1CC[C@@]2(OC1)O[C@H]1C[C@H]3[C@@H]4CC=C5C[C@@H](O[C@@H]6O[C@H](CO)[C@@H](O[C@@H]7O[C@@H](C)[C@H](O)[C@@H](O)[C@H]7O)[C@H](O)[C@H]6O[C@@H]6O[C@@H](C)[C@H](O)[C@@H](O)[C@H]6O)CC[C@]5(C)[C@H]4CC[C@]3(C)[C@H]1[C@@H]2C` [Dioscin] registered a relative cell viability of 0.189 ± 0.051. For `Cc1c(Cl)c(OCC(=O)N2CCN(C)CC2)nc2sc(C(=O)NC3CC3)c(N)c12` the value was 1.04 ± 0.019; for `Cc1cc(C(C#N)c2ccc(Cl)cc2)c(Cl)cc1NC(=O)c1cc(I)cc(I)c1O` (stereo not given) [Closantel], 1.12 ± 0.019.

For `O=S(=O)(F)Cc1ccccc1`, the relative cell viability turned out to be 0.978 ± 0.021. For `O=C(O)CCCc1ccc(N(CCCl)CCCl)cc1` [Chloroambucil] the value was 1.14 ± 0.012; for `CN1C2CC(O)CC1C1OC12` (stereo not given) [Scopine], 0.808 ± 0.14; for `C=CC[C@]1(O)CC[C@H]2[C@@H]3CCC4=CC(=O)CCC4=C3C=C[C@@]21C` [Altrenogest], 1.115 ± 0.0019. Regarding `O=C1CCC[C@@H]2[C@H]3CCCN4CCC[C@@H](CN12)[C@@H]34` [(+)-Matrine], the relative cell viability is 1.1 ± 0.059. For `CC1=C(O)C(=O)C=C2C1=CC=C1[C@@]2(C)CC[C@@]2(C)[C@@H]3C[C@](C)(C(=O)O)CC[C@]3(C)CC[C@]12C` [Celastrol] the value was 0.306 ± 0.0087; for `O=[N+]([O-])C=Cc1ccc2c(c1)OCO2` [MNS (3,4-Methylenedioxy-β-nitrostyrene, MDBN)], 0.742 ± 0.054; for `CC(C)=CCC[C@]1(C)C=Cc2c(O)c3c(c(CC=C(C)C)c2O1)O[C@]12C(=C[C@@H]4C[C@H]1C(C)(C)O[C@@]2(C/C=C(/C)C(=O)O)C4=O)C3=O` [Gambogic Acid], 0.0673 ± 0.0049. For the molecule `Cc1sc2c(c1C)C(c1ccc(Cl)cc1)=N[C@@H](CC(=O)OC(C)(C)C)c1nnc(C)n1-2`, the relative cell viability came out at 0.9008 ± 0.0079.

The molecule `C[C@H]1CCC/C=C/[C@@H]2C[C@H](O)C[C@H]2[C@H](O)/C=C/C(=O)O1` [Brefeldin A] gave a relative cell viability of 0.2497 ± 0.0017. For the molecule `Cc1c(N)nc(C(CC(N)=O)NCC(N)C(N)=O)nc1C(=O)NC(C(=O)NC(C)C(O)C(C)C(=O)NC(C(=O)NCCc1nc(-c2nc(C(=O)NCCC[S+](C)C)cs2)cs1)C(C)O)C(O[C@@H]1O[C@@H](CO)[C@@H](O)[C@H](O)[C@@H]1O[C@H]1O[C@H](CO)[C@@H](O)[C@H](OC(N)=O)[C@@H]1O)c1cnc[nH]1` (stereo not given in full) [Bleomycin Sulfate], the relative cell viability turned out to be 0.856 ± 0.038. For the molecule `Cc1sc2c(c1C)C(c1ccc(Cl)cc1)=NC(CC(N)=O)c1nnc(C)n1-2` (stereo not given), the relative cell viability is 0.954 ± 0.053.
